Assay outcomes as filed in PubChem BioAssay.
Only some compounds are listed: those with a hit (about 0.88% of all), similar ones and a draw of the others.
GRP78 ERSR act: inducers of ER stress response in human glioma cells. actives 0.02% (n = 420,000). Potency, µM, inactives show top-dose activation, actives largely listed as activators. U87-MG GRP78 promoter luciferase reporter, 16 h. AID 602332; active means well fitted curve in the direction sought with a large enough effect; inconclusive means small, poorly fitted or top-dose-only effect, or another doubt; inactive means no such curve, though single readings can be large; an effect the other way counts as inactive or inconclusive; further: potency means the concentration at half of the fitted maximal effect; series mostly up to about 76 µM; % of control where 0% means no effect; nearly all actives have a fitted effect of over 35% in size
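Stably transfected U87-MG human glioma cells carrying a GRP78-based luminescent sensor were seeded at 1000 cells/well, pin-dosed with compounds and incubated 16 h. Luciferase reagent was then added, and end-point luminescence was read after 10 min at room temperature.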
Akt phos inh: Akt phosphorylation inhibition; actives 0.32% (n = 360,000); activity change, % for hits at 50 µM; Neuro2A IGF-stimulated pAkt S473 HTRF, 20 min; stronger effect = lower value; AID 651550; in the data active means activity change below about -80%; inconclusive means mostly about -51% to -80%; further: on the % scale 0 is the no-effect control and ±100 the full control effect
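Neuro2A cells in DMEM with 0.5% FBS, overnight at 37 deg C, given compound at single 50 µM final, then IGF (6 nM final) for 20 min at 37 deg C. Lysed; phospho-Akt Ser473 by HTRF after 24 h, 665/615 ratio.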
RGS4 inh: human RGS4 inhibition; Transcreener GDP fluorescence polarization, RGS4-accelerated GTP hydrolysis; Potency, µM (highest dose often 114 µM), for the others: top-dose activity change, negative = inhibition, actives largely listed as inhibitors; AID 504845; actives 0.039% (n = 390,000); active means well fitted curve in the direction sought with a large enough effect; inconclusive means small, poorly fitted or top-dose-only effect, or another doubt; inactive means no such curve, though single readings can be large; an effect the other way counts as inactive or inconclusive; further: potency means the concentration at half of the fitted maximal effect; on the % scale 0 is the no-effect control and ±100 the full control effect; nearly all actives have a fitted effect of over 75% in size
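MLSMR compounds (23 nl, pin-transferred) preincubated 10 min at room temperature with a 500nM (2x) first reagent, then RGS4 at 900nM (2x) plus Transcreener GDP mix added; fluorescence polarization (620/688 nm) read before and after 90 min at 30 °C.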
CtBP-E1A inh: blocks the CtBP interaction with E1A; activity change, % (test concentration not listed); actives 0.49% (n = 340,000); AlphaScreen GST-E1A/His-CtBP binding, 1536-well; stronger effect = lower value; further: on the % scale 0 is the no-effect control and ±100 the full control effect
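Protein mix (5X: 125 nM each GST-E1A, His-CtBP) was incubated with pinned compound 2 h at 37 deg C in dark, in 50 mM Tris pH 8.0 buffer with 300 mM NaCl. Glutathione donor and nickel acceptor beads followed; AlphaScreen signal read after 1 h.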
Six1-Eya2 inh: inhibitors of human Six1/Eya2 interaction; Q15475+O00167; AlphaScreen GST-Six1/His-Eya2 binding, biochemical; stronger effect = lower value; activity change, % (concentration not given with the values); actives 0.56% (n = 360,000); AID 651725; further: on the % scale 0 is the no-effect control and ±100 the full control effect
Target sequence (O00167 whole entry, looked up): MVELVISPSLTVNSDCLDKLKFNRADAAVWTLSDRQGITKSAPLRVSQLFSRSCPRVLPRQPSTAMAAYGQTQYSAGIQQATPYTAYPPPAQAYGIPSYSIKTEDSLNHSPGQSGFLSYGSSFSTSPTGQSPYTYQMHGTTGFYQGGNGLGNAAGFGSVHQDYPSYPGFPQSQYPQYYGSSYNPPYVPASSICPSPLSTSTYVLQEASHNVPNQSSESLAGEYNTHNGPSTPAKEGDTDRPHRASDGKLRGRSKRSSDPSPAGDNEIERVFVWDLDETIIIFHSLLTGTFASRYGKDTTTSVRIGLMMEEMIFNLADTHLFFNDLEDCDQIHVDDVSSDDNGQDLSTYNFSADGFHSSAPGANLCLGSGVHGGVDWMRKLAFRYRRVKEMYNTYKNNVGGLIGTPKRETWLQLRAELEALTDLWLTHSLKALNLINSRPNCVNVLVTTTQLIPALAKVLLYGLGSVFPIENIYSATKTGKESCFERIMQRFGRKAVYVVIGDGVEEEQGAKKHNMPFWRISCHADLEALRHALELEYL
Target sequence (Q15475 whole entry, looked up): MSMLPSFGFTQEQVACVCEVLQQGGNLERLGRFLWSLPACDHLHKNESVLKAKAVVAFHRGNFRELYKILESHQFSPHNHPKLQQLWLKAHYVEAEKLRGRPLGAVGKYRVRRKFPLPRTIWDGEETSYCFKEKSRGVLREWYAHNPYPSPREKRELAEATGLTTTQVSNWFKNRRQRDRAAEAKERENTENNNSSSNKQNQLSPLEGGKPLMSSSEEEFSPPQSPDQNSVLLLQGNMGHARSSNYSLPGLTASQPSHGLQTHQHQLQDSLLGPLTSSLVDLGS
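GST-Six1 + His-Eya2 (5X stock: 250/500 nM); Tris pH 8.0, 300 mM NaCl, 0.05% BSA, 0.02% Tween 20; GSH donor/Ni acceptor beads; 1 h 37 °C dark; AlphaScreen readout.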
* marks the source's active call; other numbers are inactive results; i = inactive; ? = inconclusive; / = no result given; [ ] = dose if it differs, or a comment. Unless noted, no stated cut-off is given here; in the data, active means activity change below about -65%; inconclusive means mostly about -30% to -63%; inactive means weaker than that.

SMILES | GRP78 ERSR act | Akt phos inh | RGS4 inh | CtBP-E1A inh | Six1-Eya2 inh
COc1ccc(C2=Nn3c(nnc3-c3ccncc3)SC2)cc1OC | -3.0% | i | -22.4% | ? | ?
CCCCOC(=O)c1cccc(NC(=O)CC)c1 | -3.3% | -112.3%* | -30.4% | -2.7 | 3.8
C/C(=N\Nc1ccc2nncn2n1)c1ccccn1 | -2.3% | i | 0.8% | -95.5* | -91.1*
Cc1ccccc1C(=O)N1CC/C(=N/OS(=O)(=O)O)c2ccc(Cl)cc21 | -3.6% | / | / | / | /
Cc1cc2ccccc2c[n+]1C | -2.2% | / | / | / | /
CC(=O)c1ccccc1-c1ccc2c(c1)CC(CNC(=O)Cc1c[nH]c3ccccc13)O2 (stereo not given) | -2.4% | / | / | / | /
CN(C)c1ccc(/C=N/N(CCO)C2=NS(=O)(=O)c3ccccc32)cc1 | 2.7% | i | -1.4% | / | -66.9*
Cc1cc(-c2n[nH]c(=S)n2/N=C/c2cc([N+](=O)[O-])ccc2Cl)n[nH]1 | -2.9% | i | -25.7% | -81.4* | -80.3*
COc1ccccc1-c1ccnc(-n2ncc(C(=O)N[C@H]3CCCCNC3=O)c2C2CC2)n1 | -3.9% | / | / | / | /
COc1ccc(C2=Nn3c(nnc3-c3ccccn3)SC2)cc1 | -3.2% | i | -7.2% | ? | -67.1*
COc1cccc(CNC(=O)c2cc3c(C)nc4ccccc4c3o2)c1 | -2.4% | i | -3.3% | -65.6* | ?
Oc1ccc(CN2CCN(Cc3ccccc3)CC2)c2cccnc12 | -5.9% | i | -9.8%[56.9 µM] | -97.5* | -92.9*
Clc1ccc(-c2csc(NNC3=NCCCCC3)n2)cc1 | ? | -111.5%* | -29.3% | -22.8 | -23.1
O=C(CSc1nc2ccccc2s1)N/N=C/c1cc([N+](=O)[O-])ccc1O | -1.3% | i | -19.8% | -68.3* | ?
Cc1ccc(CNC(=O)CSc2c3c(nc4cc(Cl)ccc24)CCCC3)o1 | -16.1% | -102.6%* | ? | -1.3 | -8.1
COc1cc(/C=N/Nc2cc(C)nc(NS(=O)(=O)c3ccccc3)n2)ccc1O | 4.8% | i | 13.9% | -73.4* | -71.0*
Cc1ccc(S(=O)(=O)CCC(=O)Nc2nc(-c3ccccn3)cs2)cc1 | -5.4% | i | -2.3% | -72.7* | ?
CCCCN(Cc1cc2cc(OC)ccc2[nH]c1=O)C(=O)c1ccco1 | -1.3% | -92.7%* | -38.2% | -6.7 | -11.0
Cc1[nH]ccc(=O)c1OCC(=O)O | -3.6% | i | 19.6% | / | 6.4
O=C(NCC1Cc2cccc(-c3cnccn3)c2O1)c1ccc(F)c(Cl)c1 (stereo not given) | -3.4% | / | / | / | /
COc1ccc2ccccc2c1CN1CCN(Cc2ccccc2)CC1 | -3.1% | i | 13.4% | -14.8 | -12.9
O=[N+]([O-])c1c(Nc2ccccc2O)cc(Cl)c2nonc12 | -13.9% | i | ? | -5.6 | -27.0
Cc1ccc(-c2nc(=Nc3c(C)cc(C)cc3C)sn2-c2ccccc2)cc1 | -2.7% | / | ? | / | /
CC(=O)/C=C\c1ccc(OC(=O)c2cccnc2)cc1 | 1.0% | i | -3.5% | 2.0 | -1.3
CCOc1ccc(NC2=C(OC)C(=O)c3ccccc3C2=O)cc1 | -1.6% | i | -27.8% | ? | -74.9*
SMILES | GRP78 ERSR act | Akt phos inh | RGS4 inh | CtBP-E1A inh | Six1-Eya2 inh
c1ccc(CNCCN2CCNCC2)nc1 | -1.8% | i | 17.9% | -72.1* | -85.7*
O=Nc1ccc(/C=C/c2ccnc3ccccc23)cc1 | -3.5% | / | / | / | /
Fc1ccc(C(c2ccc(F)cc2)N2CCN(CC=Cc3ccccc3)CC2)cc1 | -2.1% | / | ? | / | /
SCc1nc2ccccc2[nH]1 | 0.4% | / | / | / | /
Cc1ccc(NC(=O)/C(=C\c2ccc([N+](=O)[O-])cc2)NC(=O)c2ccccc2)cc1 | -6.1% | i | -38.6% | 2.2 | -2.7
O=C(NC1CCCC1)c1cn(C2CCCN(Cc3ccc4c(c3)OCCO4)C2)nn1 (stereo not given) | -4.7% | / | / | / | /
Cc1nc2cccc(C(=O)Oc3ccc([N+](=O)[O-])cc3)c2o1 | -3.3% | i | 8.3% | -14.8 | -81.7*
COc1ccc2ccccc2c1CN1CCCC(CO)C1 (stereo not given) | -5.2% | -112.3%* | -19.3% | 3.9 | 5.7
COc1cc(/C=N/NC(=O)c2cccc([N+](=O)[O-])c2)cc(OC)c1O | -1.6% | i | -29.1% | / | -2.2
COc1cc(C2C(C#N)=C(N)Oc3cc(C)n(CCc4ccccc4)c(=O)c32)cc2c1OCO2 (stereo not given) | -4.5% | -87.9%* | 31.0% | -0.3 | 7.8
c1ccc2c(c1)oc1c(NCCCN3CCOCC3)ncnc12 | -4.2% | -109.0%* | 19.4% | -0.9 | 5.3
O=C(CCC(=O)Nc1cccc(Cl)c1)N/N=C/c1cc([N+](=O)[O-])ccc1O | -3.9% | i | 5.7% | -2.5 | ?
Oc1c(I)cc(Cl)c2cccnc12 | -5.3% | i | ? | -94.6* | -95.3*
O=C(NCCN1CCOCC1)c1cc(-c2cccs2)on1 | 11.2µM* | i | 0.5% | -9.8 | -9.3
CC[n+]1c(/C=C/C=C/N(C(C)=O)c2ccccc2)sc2ccccc21 | -3.3% | i | ? | 4.3 | 0.0
COC(=O)CSc1nnc(CSc2nc(C)cc(C)n2)n1Cc1ccco1 | -4.8% | -96.6%* | -10.6% | -1.8 | -1.5
CCN(CC)c1ccc(/C=N/NC(=O)c2ccco2)c(O)c1 | 5.4% | i | 18.4% | ? | -65.2*
O=C(N/C(=C/c1ccc(Br)cc1)C(=O)N1CCCC1=O)c1ccco1 | -6.2% | i | -13.2% | -93.3* | -10.4
COc1cc(OC)c2c(c1)OC(c1ccccc1)CC2=O (stereo not given) | -1.4% | / | 5.32µM* | / | /
